An excerpt weighted towards active compounds, which were near 3.9% of everything screened.
HTT prom inh – inhibits huntingtin promoter activity; AID 1508623; Potency, µM (highest dose often 57.5 µM), without a hit: top-dose activity change, negative = inhibition, usual class: inhibitors; HEK293 HTT promoter firefly luciferase reporter, 24 h; 48,000 tested, 0.93% active; note: potency is the fitted concentration of half-maximal effect; nearly all actives have a fitted effect of over 50% in size
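Quantitative HTS used concentration series of up to 57.5 uM final on HEK293 luciferase reporter cells, 24 h at 37 degrees C. Readout was Dual-Glo firefly luminescence.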
p53null 32C kill – selectivity test: cytotoxicity in p53 null cells, permissive temperature. H1299-neo p53 null cells, ATP luminescence, 24 h, 32C. Potency, µM (doses to about 46.1 µM), without a hit: at the top dose activity change, negative = cytotoxicity, most hits filed as cytotoxic. 55,000 tested, 0.62% active;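 note: potency is the fitted concentration of half-maximal effect; 0% = DMSO only and -100% = full killing by 100 µM tamoxifen; nearly all actives have a fitted effect of over 55% in size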
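H1299-neo (p53-null) cells, 600/well, were pre-incubated overnight at 37C, then exposed to compounds at up to 46 uM for 24 hr at 32C. Viability was measured as ATP content by luminescence, and AC50 values came from Hill fits.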
HTT-AS promoter – activates huntingtin-antisense promoter activity; HEK293 HTT-AS promoter firefly luciferase reporter, 24 h; response scale: percent change from vehicle, -100% = no light; Potency, µM (titrated, usually from 57.5 µM), without a hit: top-dose activity change, positive = activation, usual class: activators; 48,000 tested, 0.24% active; note: potency is the fitted concentration of half-maximal effect; nearly all actives have a fitted effect of over 55% in size
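HEK293 Fluc reporter, 2,500 cells/well, 24 h pre-culture; cpds up to 57.5 uM final, 24 h 37 degrees C; Dual-Glo, 10 min RT; normalized vehicle = 0%, zero RLU = -100%.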
DRV1 agonist – GPR32 (DRV1) agonism, beta-arrestin recruitment; 48,000 tested, 2.5% active; CHO-K1 GPR32 beta-arrestin PathHunter luminescence, 90 min; zero percent set by DMSO-only wells; activation, % at 76.9 µM;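 active = activation of at least 60% and not above a set upper limit, about 1 call in 100 departs from these limits; inconclusive = activation of 40% to 60%, or above that upper limit; inactive = activation under 40%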; note: 0% is about no effect
Target sequence (O75388 whole entry, looked up): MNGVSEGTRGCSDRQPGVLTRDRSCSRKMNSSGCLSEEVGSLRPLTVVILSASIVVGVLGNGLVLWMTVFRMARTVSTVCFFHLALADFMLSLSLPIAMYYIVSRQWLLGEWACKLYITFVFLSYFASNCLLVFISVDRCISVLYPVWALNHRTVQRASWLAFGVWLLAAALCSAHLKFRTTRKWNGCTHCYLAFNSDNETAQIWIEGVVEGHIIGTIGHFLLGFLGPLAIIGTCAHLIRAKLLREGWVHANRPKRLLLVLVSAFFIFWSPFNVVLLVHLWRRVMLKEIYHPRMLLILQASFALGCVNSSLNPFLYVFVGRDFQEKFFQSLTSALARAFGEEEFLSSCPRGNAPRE
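Using DMSO wells as EC0, agonist-induced signal was taken as chemiluminescence from beta-Gal reconstituted upon beta-arrestin recruitment to GPR32 in CHO-K1 cells after 90 min compound treatment.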
p53null 39C tox – selectivity test: cytotoxicity in p53 null cells, nonpermissive temperature; H1299 p53-null (neo) cells, 39C, ATPlite viability, 24 h; Potency, µM (doses to about 46.1 µM), inactives show at the highest dose activity, negative = cell killing, usual class: cytotoxic; 55,000 tested, 0.97% active; AID 904;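 note: potency is the fitted concentration of half-maximal effect; 0% = DMSO only and -100% = full killing by 100 µM tamoxifen; nearly all actives have a fitted effect of over 50% in size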
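Luminescent ATP signal reported cell survival after H1299 lines (neo, p53 null; or p53 A138V) received up to 46 uM compound and 24 hr incubation at 39C.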
The depositor's hits bear a star; ? = inconclusive; · = no result shown; [ ] = remark or other dose. Unless noted, calls come from the whole dose curve; as a rule, active = well fitted curve in the direction sought with a large enough effect; inconclusive = small, poorly fitted or top-dose-only effect, or another doubt; inactive = no such curve, though single readings can be large; an effect the other way counts as inactive or inconclusive.

SMILES	HTT prom inh	p53null 32C kill	HTT-AS promoter	DRV1 agonist	p53null 39C tox
C=C1C(=O)[C@@]23C(CC[C@@H]1[C@H]2O)[C@@]12CO[C@]3(O)[C@@H](O)[C@@H]1C(C)(C)CC[C@@H]2O (some centres not stated)	?	·	-93%	·	·
CC(C)c1ccc(C2=CC(c3cccc(Cl)c3)n3c(nc4ccccc43)N2)cc1 (configuration not stated)	?	22µM*	?	47	?
CCOC(=O)c1cc(=O)c2c(OCC(COc3cccc4oc(C(=O)OCC)cc(=O)c34)OC(=O)[C@@H](N)CCCCN)cccc2o1	11%	·	-3%	4	·
Cc1ccc(NC(=O)CN2CCSc3ccc(S(=O)(=O)N4CCCC4)cc32)cc1	?	-2%	-36%	-13	31%
CCN(CC)c1ncnc2c1cnn2-c1cc(Cl)ccc1C	-16%	6%	6%	72*	25%
NC1[C@H]2CN(c3nc4c(cc3F)c(=O)c(C(=O)O)cn4-c3ccc(F)cc3F)C[C@@H]12 (some centres not stated)	69%	·	32µM*	29	·
COC(=O)CN(c1ccccc1)S(=O)(=O)c1ccc(F)cc1	·	1%	·	·	6%
Cc1ccc(O)c(NC(=O)c2noc3c2CCCCC3)c1	35%	13µM*	?	-14	13µM*
COc1cc2c(cc1OC)C(=O)CC2	29%	·	4%	4	·
O=C(Cc1ccccc1)Nc1cccc(-c2cn3cccnc3n2)c1	53%	-8%	11µM*	17	?
Cc1cc(C)c2c(N)c(C(=O)Nc3ccccc3C(F)(F)F)sc2n1	18%	-20%	?	89*	3%
CN(c1ccccc1)C(CNS(=O)(=O)c1ccccc1)c1ccccc1 (configuration not stated)	?	39%	-21%	-19	?
Cc1cc(C)cc(OC(=O)c2cc(-c3ccc4c(c3)OCCO4)on2)c1	11%	?	7%	-1	32µM*
Cc1ccc(CNS(=O)(=O)c2ccc3[nH]c4c(c3c2)CCCC4)cc1	8%	1%	-16%	72*	?
CCOc1ccc(NC(=O)c2ccc3c(c2)CCN3S(=O)(=O)CC)cc1	?	6%	-30%	67*	17%
C=CC(=O)Nc1cccc(Oc2nc(Nc3ccc(N4CCN(C)CC4)cc3)ncc2Cl)c1	-14%	·	-34%	·	·
CCOC(=O)N1CCN([N+]([O-])=NOc2ccc([N+](=O)[O-])cc2C#N)CC1	-22%	·	-35%	·	·
Cc1ccc(C)c(N2CCN(S(=O)(=O)c3cc(C(=O)Nc4ccc(Oc5ccccc5)cc4)ccc3F)CC2)c1	2µM*	-3%	-41%	-7	25%
Cc1cc(C)cc(NC(=O)c2cccc(C(=O)Nc3cc(C)cc(C)c3)c2)c1	·	0%	·	-1	-18%
CCc1ccc(Nc2ncnc3sc4c(c23)CCCC4)cc1	-24%	-1%	-33%	-2	9%
O=C(Nc1ccc(Br)cc1)c1cccc(C(=O)Nc2ccc(Br)cc2)c1	-24%	-5%	-23%	71*	-18%
Cc1cccc(NC(=O)c2sc3nc4c(cc3c2N)CN(Cc2ccccc2)CC4)c1	-20%	-7%	1%	-10	-18%
COc1ccc(C(Nc2ccccn2)c2ccc3ccc(C)nc3c2O)cc1C (configuration not stated)	?	?	-31%	90*	?
Clc1ccc(Nc2nnc(Cc3ccncc3)c3ccccc23)cc1	?	·	-20%	72*	·
COc1ccc(S(=O)(=O)N2c3ccc(Cl)cc3[C@@](O)(c3ccccc3Cl)[C@H]2C(=O)N2CCC[C@@H]2C(N)=O)cc1OC	-13%	·	-9%	?	·
SMILES	HTT prom inh	p53null 32C kill	HTT-AS promoter	DRV1 agonist	p53null 39C tox
C[C@H](O)[C@@H]1C(=O)N2C(C(=O)O)=C(S[C@@H]3CN[C@H](CNS(N)(=O)=O)C3)[C@@H](C)[C@@H]12	10%	·	-4%	·	·
CCOc1ccc(NS(=O)(=O)c2ccc3[nH]c4c(c3c2)CCCCC4)cc1	?	-27%	7%[11.5 µM]	66*	?
COc1ccc(C(=O)Nc2ccc3nc(N4CCC(C)CC4)cc(C)c3c2)cc1	12%	?	-13%	26	?
Cc1onc(-c2ccccc2)c1C(=O)Cl	2%	·	-2%	25	·
O=C(CC12CC3CC(CC(C3)C1)C2)Nc1cccc2nc(NCCNCCO)ccc12	-34%	·	-34%	·	·
COc1cccc(CNCCSc2nnnn2C)c1OCc1ccccc1F	-11%	13%	-18%	30	-17%
COc1ccc2c(c1)Cc1sc(NC(=O)c3cccc(Cl)c3)nc1-2	-14%	16µM*	2%	?	5%
CCc1cc2cc(OC)c(OC)cc2c(Cc2ccccc2)n1	-1%	·	-12%	39	·
Cc1c(CN2CCN(S(C)(=O)=O)CC2)sc2c(N3CCOCC3)nc(-c3cnc(N)nc3)nc12	?	·	-45%	·	·
Cc1nc2sc(C(N)=O)c(N)c2c(-c2ccc(Br)cc2)c1C(=O)Nc1ccc(Cl)cc1	?	?	-49%	88*	?
COc1ccc(-c2noc(N3CCC(C(=O)N4CCN(c5ccccc5OC)CC4)CC3)n2)cc1	13µM*	3%	-58%	14	-11%
COc1cccc2sc(NC(=O)c3ccc(S(=O)(=O)N4CCC(C)CC4)cc3)nc12	28µM*	8%	-45%	-9	8%
C[C@H](CCC(=O)O)[C@H]1CC[C@H]2[C@H]3[C@@H](CC[C@]12C)[C@@]1(C)CC[C@@H](O)C[C@H]1C[C@@H]3O	-5%	·	-22%	·	·
CCc1ccc(S(=O)(=O)N(C(=O)c2ccncc2)c2ccc3oc(C)c(C(=O)OC)c3c2)cc1	13µM*	67%	-87%	2	95%
COc1cccc(-c2ccc(NC(=O)C3=C(C(=O)O)CCC3)c(F)c2)c1	20%	·	14%	·	·
CC(=O)c1c(C)oc2c1cc(NS(=O)(=O)c1ccc(Br)cc1)c1ccccc12	?	22%	-39%	80*	-12%
CC(C)c1ccc(C2=CC(c3ccc(C(C)C)cc3)n3nnnc3N2)cc1 (configuration not stated)	-12%	0%	?	-33	4%
CNC(=O)c1cc(COc2nnc(Nc3ccc(Cl)cc3)c3ccoc23)ccn1	-1%	·	-2%	·	·
COc1c(Cl)cc2c([nH]c3cnccc32)c1NC(=O)c1cccnc1C	5%	·	0%	·	·
c1ccc(CCNc2ncnc3c2cnn3-c2ccccc2)cc1	·	-2%	·	·	-20%
Cc1cccc(C(=O)Nc2nc3c(s2)CCCC3)c1	-4%	13µM*	?	-12	13µM*
CC(C)OCc1cc(CN2CCN(c3cccc(C(F)(F)F)c3)CC2)c(O)c2ncccc12	?	?	-33%	-13	0.5µM*

High-throughput results: PubChem BioAssay, National Center for Advancing Translational Sciences (NCATS)
